# Screening results (PubChem BioAssay)
# Only some compounds are listed: those with a hit (about 2.4% of all), similar ones and a draw of the others.
# D2 PAM-1: Beta-Arrestin HTS for Positive Allosteric Modulators of the Human D2 Dopamine Receptor: Potentiators; D(2) dopamine receptor (Homo sapiens), P14416; DiscoveRx D2 beta-arrestin cells, luminescence, 90 min; 100% = 57 uM dopamine signal; potentiation, % (concentration not given with the values); 360,000 compounds, 0.23% hits; AID 624464, 2012; in the data active = potentiation above about 50%; inconclusive = mostly about 30% to 49%
#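 PathHunter D2 cells, attached overnight at 37 deg C, received compound in DMSO plus dopamine at EC20 (50 nM final) for 90 min at 37 deg C. Beta-arrestin recruitment was read as luminescence after 1 h with detection reagent at ambient temperature.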
# D2 ag-1: HTS Assay for Allosteric Agonists of the Human D2 Dopamine Receptor: Primary Screen for Agonists | D(2) dopamine receptor (Homo sapiens), P14416 | HEK293 T-REx D2 cells, calcium flux agonist mode | activation, % at 2 µM | 340,000 compounds, 0.53% hits | AID 485358, 2010;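 active = activation over 3 SD above normal in the single-dose calcium agonist read, cut at about 30% in these data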; note: 0% is about no effect
#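 Agonism scored from kinetic calcium signal (1 read/sec, 180 s) following compound pin transfer, after a 10 s baseline. Cells: HEK293 Trex line expressing inducible D2 receptor coupled to calcium, dye-loaded after overnight culture at 30 C.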
# D2 ag-2: Beta-Arrestin HTS for Positive Allosteric Modulators of the Human D2 Dopamine Receptor: Agonists; activation, % (concentration not given with the values); 360,000 compounds, 0.084% hits; D(2) dopamine receptor (Homo sapiens), P14416; DiscoveRx PathHunter D2 beta-arrestin, luminescence, 90 min; 100% = 57 uM dopamine signal; in the data active = activation above about 40%; inconclusive = between about 15% and that limit
#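 DiscoveRx PathHunter D2 beta-arrestin cells (2,100/well) attached overnight, then compound-stimulated 90 min at 37 C in HBSS/10 mM HEPES/0.1% Tween-20 buffer; beta-galactosidase complementation read by luminescence after 1 h at ambient temperature. Dopamine 57 uM final (EC100) as control.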
# D2 PAM-2: HTS Assay for Positive Allosteric Modulators of the Human D2 Dopamine Receptor: Primary Screen for Potentiators. AID 485347, 2010. HEK293 T-REx D2, calcium flux, EC20 dopamine potentiation. potentiation, % at 10 µM. 340,000 compounds, 0.34% hits;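 active = potentiation over 3 SD above the plate norm, cut at about 30% in these data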; note: 0% is about no effect
#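 Tetracycline-induced HEK293 T-REx cells force-coupled to calcium signalling expressed D2; compounds were pin-added after a 10 s baseline, read kinetically 180 s, then an EC20 dopamine challenge followed with a further 180 s calcium read.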
# D2 antagonist: HTS Assay for Allosteric Antagonists of the Human D2 Dopamine Receptor: Primary Screen for Antagonists | D(2) dopamine receptor (Homo sapiens), P14416 | inhibition, % at 10 µM | AID 485344, 2010 | 340,000 compounds, 2% hits | HEK293 TREx D2 cells, calcium flux, dopamine EC80; in the data active = inhibition above about 30%; inactive = below that, where a call was filed; note: 0% is about no effect
#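 HEK293 T-REx D2 cells, tet-induced, calcium dye no-wash. Cpd pintool add, 180 s kinetic, then EC80 DA, 180 s kinetic. Ca flux read.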
# D3 ag: qHTS of D3 Dopamine Receptor Agonist: D3 Dopamine Receptor B-arrestin Agonist Confirmatory Assay; shares compounds with D2 ag-1; DiscoveRx D3 beta-arrestin cells, luminescence, 90 min; Potency, µM (series often up to 76.9 µM), for the others: top-dose activation, hits mostly activators; 2,300 compounds, 4% hits; AID 720506, 2013;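 note: potency is the fitted concentration of half-maximal effect; 100% = dopamine control response; nearly all actives have a fitted effect of over 70% in size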
# Target sequence (P35462 whole entry, looked up): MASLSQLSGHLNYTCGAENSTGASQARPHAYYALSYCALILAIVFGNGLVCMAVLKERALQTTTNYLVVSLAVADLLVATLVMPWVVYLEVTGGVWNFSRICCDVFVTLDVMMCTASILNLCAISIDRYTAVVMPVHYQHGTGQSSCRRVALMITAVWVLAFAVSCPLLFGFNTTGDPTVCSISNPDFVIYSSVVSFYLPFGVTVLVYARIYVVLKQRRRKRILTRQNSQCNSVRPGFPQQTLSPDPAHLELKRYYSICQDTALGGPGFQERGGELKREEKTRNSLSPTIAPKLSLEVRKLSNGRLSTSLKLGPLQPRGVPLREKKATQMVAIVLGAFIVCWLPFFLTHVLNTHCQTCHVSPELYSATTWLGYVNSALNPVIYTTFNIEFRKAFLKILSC
# D2 ag-3: qHTS of D3 Dopamine Receptor Agonist: D2 Dopamine Receptor B-arrestin Agonist Counterscreen | Potency, µM (series often up to 76.9 µM), for inactives: top-dose activation, most hits filed as activators | 2,300 compounds, 5.9% hits | shares compounds with D2 ag-1 | DiscoveRx PathHunter D2 beta-arrestin, luminescence, 90 min; response scale: percent relative to full dopamine signal; note: potency is the fitted concentration of half-maximal effect; % of control where 0% means no effect; nearly all actives have a fitted effect of over 70% in size
# An asterisk follows results filed as active; ? = inconclusive; . = no result given. Unless noted, calls come from the whole dose curve; as a rule, active = well fitted activation curve with a large enough effect; inconclusive = small, poorly fitted or top-dose-only effect; inactive = flat fitted curve, though single readings scatter.
SMILES,D2 PAM-1,D2 ag-1,D2 ag-2,D2 PAM-2,D2 antagonist,D3 ag,D2 ag-3
CCCn1c2ccccc2c2cnn(CC(=O)NCc3ccc(OC)cc3)c(=O)c21,.,0.4,.,-2.6,.,.,.
COc1cccc(CNC(=O)CCc2c(C)c3cc4c(C)coc4c(C)c3oc2=O)c1,.,-1.0,.,-9.1,.,.,.
CCOc1ccc(CNC(=O)CCS(=O)(=O)c2cc3c4c(c2)CCN4C(=O)CC3)cc1OC,.,0.6,.,-6.7,.,.,.
O=S1(=O)CCC(NC(=S)Nc2ccc3ccccc3c2)C1 (stereo unspecified),-7.8,-0.9,0.5,-3.1,8.9,.,.
COc1ccc(NC(=O)c2ccc(NC(=O)CN3CCN(c4ccccc4O)CC3)cc2)cc1,-11.7,.,1.9,.,.,.,.
COc1cccc(Nc2sc(C(=O)c3ccc(F)cc3)c(N)c2C(=O)NCc2ccc(C)cc2)c1,.,1.2,.,-0.4,.,.,.
CCc1ccc(CNC(=O)CSCc2cnn(-c3ccccc3)c2-n2cccc2)cc1,.,0.6,.,-7.6,.,.,.
O=C(Nc1ccc(CN2CCOCC2)cc1)c1ccc(-c2cccc([N+](=O)[O-])c2)o1,-10.5,-1.8,2.7,-14.6,6.1,.,.
CC1=Nc2ccccc2/C1=C/c1sc(=N)n(-c2nccs2)c1O,-26.6,9.6,-2.6,-4.3,-12.3,-15.7%,-9.8%
CCN(CC)C1=CC2=CC(=C(C#N)C#N)CCC2CC1 (stereo unspecified),-1.6,208.7*,2.7,-16.5,75.6*,-6.9%,17.3%
Cc1ccc(S(=O)(=O)N(Cc2cccnc2)Cc2cc3ccccc3[nH]c2=O)cc1,3.9,0.0,-2.4,2.5,93.9*,-1.5%,1.5%
O=C(CCc1nnc2n(Cc3ccccc3Cl)c(=O)c3ccccc3n12)Nc1ccccc1,.,0.0,.,-6.3,.,.,.
COc1ccc(S(N)(=O)=O)cc1C(=O)NCCCN1CCN(c2ccccc2OC)CC1,-35.6,60.1*,8.3,-31.5,77.4*,-1.8%,2.1%
Cc1cc(N2CCN(Cc3nc(-c4ccc(F)cc4)oc3C)CC2)cc(C)n1,-10.2,0.0,-2.6,-1.0,17.7,.,.
Cc1sc(NC(=O)c2ccco2)c(CN2CCN(c3ccccn3)CC2)c1C,18.5,67.6*,8.2,-29.8,123.7*,11.3%,29.7%
Oc1ccc(-c2csc(-c3cccnc3)n2)cc1O,15.6,31.0*,5.7,-10.4,3.8,15.8µM*,14.6%
CSc1cccc(CN2CCN(CCc3ccccc3)C(CCO)C2)c1 (stereo unspecified),-42.3,-0.2,-2.5,-30.2,26.5,.,.
N#CCCN(C(=O)COC(=O)CSc1ccc(Cl)cc1)c1ccccc1,-10.0,.,-5.8,.,.,.,.
Cc1ccc(C)c(CSc2nc3ccncc3n2CC(=O)Nc2ccc(N(C)C)cc2)c1,.,0.0,.,-4.4,.,.,.
COc1ccc(C)cc1NC(=O)CCN1CCN(C/C=C/c2ccccc2)CC1,-0.4,69.9*,3.9,-25.0,68.0*,6.8%,?
COc1ccc(NC(=O)N2CCc3c(sc4c3CCCC4)C2c2ccc(F)cc2)cc1 (stereo unspecified),.,.,.,-2.6,.,.,.
CC(C)Oc1ccc(CNC(=O)CN2C(=O)CCn3nc(-c4cn(C)c5ccccc45)cc32)cc1,.,-0.2,.,-3.1,.,.,.
O=C(CSc1ncnc2scc(-c3ccccc3)c12)N1CCN(Cc2ccc3c(c2)OCO3)CC1,15.3,74.1*,?,-22.8,69.7*,10.5%,?
COc1ccc(CC(=O)Nc2ccc(S(=O)(=O)NC(C)C)cc2)cc1,-4.2,.,2.5,.,.,22.4%,10.6%
Cc1ccc(Nc2nc(N)nc(CN3CCN(C)CC3)n2)cc1,-16.6,0.2,-1.0,-7.8,18.2,.,.
SMILES,D2 PAM-1,D2 ag-1,D2 ag-2,D2 PAM-2,D2 antagonist,D3 ag,D2 ag-3
CC(C)C(=O)Nc1sc2c(c1C(N)=O)CCN(Cc1ccccc1)C2,-12.0,2.6,-7.1,-18.3,25.6,.,.
Cc1cc(O)c(C(C)C)cc1N=Nc1ccccc1C(=O)O,-11.8,-1.3,-5.1,3.8,9.4,.,.
Cc1nc2ccc(NC(=O)COc3ccccc3)cc2s1,-5.4,0.9,1.1,-0.5,3.2,.,.
CCn1cc(C(=O)N2CCN(Cc3ccc4c(c3)OCO4)CC2)c(=O)c2ccc(C)nc21,-15.3,68.0*,5.7,-24.4,13.2,3.7%,11.9%
Cc1ccc(C)c(NC(=O)C(Cc2ccccc2)N2Cc3ccccc3C2=O)c1 (stereo unspecified),.,.,.,3.2,.,.,.
CCc1ccc(NCc2cc3ccc(OC)cc3n(CC(=O)Nc3cccc(Cl)c3C)c2=O)cc1,.,-1.1,.,2.4,.,.,.
CC(C)NC(=O)C1CCN(c2nc3ccccc3nc2C(F)(F)F)CC1,.,0.2,.,4.2,.,.,.
CCc1nnc2c(Nc3cc(OC)c(Cl)cc3OC)nc3ccccc3n12,.,0.7,.,-17.4,.,.,.
Cc1sc2c(c1C)c(=O)n(-c1ccc(Cl)cc1)c(=O)n2CC(=O)c1ccccc1,.,-0.6,.,2.0,.,.,.
Cc1ccc2c(c1)[nH]c1c(=O)n(Cc3ccco3)cnc12,1.7,33.2*,-1.4,-16.7,18.4,1.4%,0.0%
N#Cc1ccsc1NC(=O)CN1CCN(c2ccc(O)cc2)CC1,?,4.4,11.6,13.5,14.4,.,.
Cc1cc(C)nc(/N=C(\N)Nc2ccc(OCCC(C)C)cc2)n1,-9.0,82.5*,2.8,-21.7,51.9*,-2.2%,27.4%
C/C(=N\NC(=O)C12CCC(C)(C(=O)O1)C2(C)C)c1ccccc1O (stereo unspecified),-8.9,83.3*,?,-29.8,82.5*,?,?
COC(=O)c1ccc(O)cc1,0.3,-0.6,-0.5,-0.9,-9.1,.,.
Cc1c(NC(=O)Cc2ccc(Cl)cc2)cccc1-c1nc2cccnc2s1,.,-0.7,.,-10.4,.,.,.
Nc1cc(N)nc(SCc2ccccc2)n1,-0.5,-0.1,-0.3,-11.2,-13.8,.,.
CCOC(=O)c1c(C)c(C(=O)NCCCN2CCCC2=O)c(C)n1CC,-15.1,62.0*,0.6,-18.9,-7.4,-4.6%,-3.8%
